Some test systems named below: K-562 leukemia; MALME-3M melanoma; MDA-MB-231 breast; RXF 393 renal; SF-268 CNS; SF-295 CNS; SF-539 CNS; UACC-257 melanoma; M14 melanoma; HCT-15 colon; HT29 colon; SNB-75 CNS; SNB-19 CNS; U251 CNS; PC-3 prostate; SK-MEL-5 melanoma; UACC-62 melanoma; LOX IMVI melanoma; SK-MEL-28 melanoma; SK-MEL-2 melanoma.
Assay in all cases: NCI-60 one-dose screen, 48 h (100 = growth as untreated, 0 = no growth, -100 = all killed)
Holding throughout (details): 10 µM unless noted

Compounds without any hit were thinned out: in the full panel of roughly 83,000, 20% have a hit.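 Activity criterion: percent growth below 10, measured after cells in 96-well plates were exposed to a single compound concentration for 48 hours.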 A number with no mark means an inactive call. Active and inactive are the calls of the source.

Eight molecules from PubChem BioAssay (NCI) can be followed below.

As to `O=C1c2c(c3c4cccnc4[nH]c3c3ccc4ccccc4c23)C(=O)N1CCO`, the growth with K-562 leukemia is 51.4%; in the test with MALME-3M melanoma it was 114%; with MDA-MB-231 breast, 78.8%; in the test on RXF 393 renal, 101%; in the test with SF-268 CNS, 78.4%; with SF-295 CNS it was 50.9%. The growth is 78.7% in the test with SF-539 CNS; 92.7% in the test on UACC-257 melanoma; 86.1% with M14 melanoma; 72.1% in the test with HCT-15 colon; 75.6% in the test with HT29 colon; 118% in the test on SNB-75 CNS. Also, the growth in the test with SNB-19 CNS is 69.9%; with U251 CNS it was 51.4%; in the test with PC-3 prostate, 70.1%; with SK-MEL-5 melanoma, 81.4%; in the test with UACC-62 melanoma, 46.5%; in the test with LOX IMVI melanoma it was 51.7%. Moreover, the growth with SK-MEL-28 melanoma is 102%; with SK-MEL-2 melanoma, 138%.

As to `CS(=O)(=O)c1ccc(-c2nc3ccccn3c2/C=N/Nc2nc(-c3ccc(Cl)cc3)cs2)cc1`, the growth with K-562 leukemia was 78.6%; in the test with MALME-3M melanoma it was 127%; in the test with MDA-MB-231 breast it was 106%; in the test on RXF 393 renal, 98.8%; in the test with SF-268 CNS, 110%; with SF-295 CNS, 98.8%. For the same molecule, the growth is 105% in the test with SF-539 CNS; 107% with UACC-257 melanoma; 107% in the test with M14 melanoma; 94.2% in the test with HCT-15 colon; 110% in the test with HT29 colon; 120% in the test with SNB-75 CNS. Besides, the growth in the test on SNB-19 CNS was 107%; in the test on U251 CNS it was 108%; in the test on PC-3 prostate, 102%; in the test with SK-MEL-5 melanoma it was 91.7%; with UACC-62 melanoma, 102%; in the test with LOX IMVI melanoma, 122%. Further, the figures for the growth in the test with SK-MEL-28 melanoma and in the test with SK-MEL-2 melanoma were 93.1% and 102%, respectively.

For `C#C[C@]1(O)CC[C@H]2[C@@H]3CC=C4c5sc(Nc6ccc(Cl)cn6)nc5CC[C@]4(C)[C@H]3CC[C@@]21C`, the growth with K-562 leukemia is 9.48% (active); with MALME-3M melanoma it was 58.3%; in the test with MDA-MB-231 breast, 27.2%; in the test on RXF 393 renal, -53.2% (active); in the test on SF-268 CNS, 43.7%; with SF-295 CNS it was -63% (active). Besides, the growth in the test with SF-539 CNS is -30.8% (active); in the test on UACC-257 melanoma, -45.2% (active); with M14 melanoma it was 50.7%; with HCT-15 colon, 39.7%; with HT29 colon, 47.2%; with SNB-75 CNS it was -0.325% (active). Moreover, the growth was 54.5% in the test with SNB-19 CNS; 19.1% with U251 CNS; 29.9% with PC-3 prostate; 84% in the test with SK-MEL-5 melanoma; 28.3% with UACC-62 melanoma; 0.11% (active) with LOX IMVI melanoma. For the same molecule, the results for the growth in the test on SK-MEL-28 melanoma and in the test on SK-MEL-2 melanoma were -27% (active) and -13.4% (active), respectively.

Take `CN(C)CCCNc1c2ccccc2nc2c1oc1ccc(Cl)cc12`: the growth with K-562 leukemia is -1.57% (active); with MALME-3M melanoma, 30.7%; in the test with MDA-MB-231 breast, -31.7% (active); in the test on RXF 393 renal, -65.8% (active); in the test with SF-268 CNS, 40.9%; in the test on SF-295 CNS it was 24.6%. The growth with SF-539 CNS was 18.3%; with UACC-257 melanoma, 49.9%; with M14 melanoma, 27%; with HCT-15 colon, -31.1% (active); with HT29 colon, -34% (active); in the test on SNB-75 CNS, 37.5%. In addition, the growth in the test with SNB-19 CNS is 43.3%; in the test on U251 CNS, 33.4%; in the test on PC-3 prostate it was 47.2%; in the test with SK-MEL-5 melanoma it was 47.9%; in the test with UACC-62 melanoma, 52.1%; in the test with LOX IMVI melanoma it was -86.5% (active). Further, the growth in the test with SK-MEL-28 melanoma is 43.8%; in the test with SK-MEL-2 melanoma, 70.8%.

In the case of `Clc1ccc2c(OCCCN3CCOCC3)c3oc4ccccc4c3nc2c1`, the growth in the test with K-562 leukemia is 19.8%; with MALME-3M melanoma, 12.5%; in the test with MDA-MB-231 breast, 32.3%; in the test with RXF 393 renal, 26.7%; in the test with SF-268 CNS, 38.3%; in the test with SF-295 CNS it was 26%. Moreover, the growth in the test on SF-539 CNS was 22.9%; with UACC-257 melanoma it was 59.8%; in the test on M14 melanoma, 30.3%; in the test with HCT-15 colon, 20.3%; with HT29 colon, 25.2%; with SNB-75 CNS, 43.5%. The growth was 41.9% in the test with SNB-19 CNS; 36.2% in the test with U251 CNS; 50.7% with PC-3 prostate; 42.7% in the test on SK-MEL-5 melanoma; 33.6% in the test with UACC-62 melanoma; 12.9% with LOX IMVI melanoma. In addition, the figures for the growth in the test on SK-MEL-28 melanoma and with SK-MEL-2 melanoma were 42.1% and 78.2%, respectively.

`Nc1ncc(-c2ccc3ncnc(N4CCc5cc(F)c(Cl)cc54)c3c2)cc1CO`: the growth is 7.76% (active) with K-562 leukemia; -25.8% (active) in the test on MALME-3M melanoma; 17% with MDA-MB-231 breast; -26.6% (active) in the test on RXF 393 renal; 8.31% (active) with SF-268 CNS; -11.5% (active) in the test with SF-295 CNS. Further, the growth was -17.8% (active) in the test with SF-539 CNS; 9.34% (active) in the test on UACC-257 melanoma; -3.69% (active) in the test with M14 melanoma; 5.51% (active) with HCT-15 colon; 12.7% with HT29 colon; -28.6% (active) in the test with SNB-75 CNS. Further, the growth is 19.1% with SNB-19 CNS; 18.8% with U251 CNS; 8.02% (active) in the test with PC-3 prostate; -72.4% (active) with SK-MEL-5 melanoma; -60.5% (active) with UACC-62 melanoma; 7.2% (active) with LOX IMVI melanoma. For the same molecule, the growth is -4.29% (active) in the test on SK-MEL-28 melanoma and -63.4% (active) in the test with SK-MEL-2 melanoma.

Regarding `Clc1ccc2c(NCCCn3ccnc3)c3oc4ccc(Cl)cc4c3nc2c1`, the growth in the test with K-562 leukemia is 66.2%; with MALME-3M melanoma, 96.5%; with MDA-MB-231 breast, 58.8%; with RXF 393 renal it was 55.4%; in the test with SF-268 CNS it was 91.1%; in the test with SF-295 CNS, 86.4%. Also, the growth with SF-539 CNS is 84%; in the test with UACC-257 melanoma, 97.9%; in the test with M14 melanoma, 105%; in the test with HCT-15 colon, 51.9%; in the test with HT29 colon, 80.9%; with SNB-75 CNS, 70.2%. Moreover, the growth with SNB-19 CNS is 82.8%; in the test on U251 CNS it was 60.5%; with PC-3 prostate it was 73.8%; with SK-MEL-5 melanoma, 86.8%; in the test on UACC-62 melanoma, 94.6%; in the test with LOX IMVI melanoma, 22.4%. Also, the growth in the test with SK-MEL-28 melanoma was 94%; with SK-MEL-2 melanoma, 113%.

On to `OC1CCc2c(-c3ccc4ncnc(N5CCc6cc(F)c(Cl)cc65)c4c3)cncc21` (stereo not given), for which the growth with K-562 leukemia was 60.9%; in the test with MALME-3M melanoma it was 64.5%; in the test on MDA-MB-231 breast, 40.2%; in the test with RXF 393 renal, 8.06% (active); with SF-268 CNS, 43.3%; in the test with SF-295 CNS, 54%. Moreover, the growth is 53.7% in the test with SF-539 CNS; 89.4% in the test with UACC-257 melanoma; 74.4% in the test with M14 melanoma; 41.1% with HCT-15 colon; 65.6% in the test on HT29 colon; 31.7% with SNB-75 CNS. Also, the growth in the test with SNB-19 CNS is 57.2%; in the test with U251 CNS, 69.6%; with PC-3 prostate, 41.3%; in the test on SK-MEL-5 melanoma it was 54%; with UACC-62 melanoma, 43.5%; with LOX IMVI melanoma it was 54%. Further, the figures for the growth in the test on SK-MEL-28 melanoma and with SK-MEL-2 melanoma were 73.6% and 46.7%, respectively.
